Bioassay records from PubChem.
HT1080-NT tox – kills 2HG-producing HT-1080-NT fibrosarcoma cells; hit rate 1.6% among 360,000; HT-1080-NT fibrosarcoma viability, CellTiter-Glo ATP luminescence, 48 h; Potency, µM (highest dose often 46.1 µM), actives largely listed as cytotoxic;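 note: NT is the 2HG producing partner of a matched IDH1 knockdown line; nearly all actives have a fitted effect of over 55% in size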
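HT-1080-NT; 750 cells/well; 5% FBS RPMI; 48 h compound, 37 degrees C; CellTiter-Glo luminescence; curve fitting and curve-class assignment.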
HT1080 IDH1KD tx – kills HT-1080 cells with IDH1 knockdown; hit rate 2% among 360,000; Potency, µM (series often up to 46.1 µM), hits mostly cytotoxic; HT-1080 IDH1 knockdown viability, ATP luminescence, 48 h
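HT-1080-IDH1KD cells (IDH1 knocked down), 750/well in RPMI with 5% FBS, treated with compound 48 h at 37 degrees C. Viability by CellTiter-Glo luminescence, normalised to DMSO and no-cell wells; concentration-response curves classed.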
ATXN2 expr inh – inhibitors of ATXN2 expression; HEK-293 ATXN2-luciferase reporter, luminescence, 24 h; Potency, µM (titrated, usually from 57 µM), hits mostly inhibitors; hit rate 0.72% among 360,000; AID 1745845; note: nearly all actives have a fitted effect of over 55% in size
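ATXN2-luciferase reporter cells (luciferase flanked by upstream and downstream ATXN2 gene portions) were treated 24 h at 37 °C with compounds at up to 57 uM. SteadyGlo luminescence gave expression; GF-AFC fluorescence gave viability.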
KB-V1 MDR tox – kills drug-selected multidrug resistant KB-V1 cells; Potency, µM (doses to about 46.1 µM), usual class: cytotoxic; AID 1347076; hit rate 3.4% among 400,000; KB-V1 MDR cells viability, CellTiter-Glo, 72 h; note: nearly all actives have a fitted effect of over 60% in size
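Luminescent ATP read-out (CellTiter-Glo, 10 min) measures survival of drug-selected KB-V1 MDR cells after 72 h, 37 degrees C compound exposure. Medium: phenol-red-free DMEM, 10% FBS. Values from fitted concentration-response curves.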
KB-3-1 cytotox – kills parental KB-3-1 adenocarcinoma cells | AID 1347075 | hit rate 1.4% among 400,000 | Potency, µM (series often up to 46.1 µM), most hits filed as cytotoxic | KB-3-1 viability, CellTiter-Glo ATP luminescence, 72 h; note: nearly all actives have a fitted effect of over 60% in size
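Luminescent ATP read-out (CellTiter-Glo) measures survival of drug-naive KB-3-1 cells after 72 h compound exposure at 37 °C. Titration series was screened from lowest to highest concentration, with DMSO vehicle plates as background controls.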
S2 tox – reduces viability in counter-screen for ATXN expression inhibitors | Potency, µM (titrated, usually from 56.7 µM), usual class: cytotoxic | S2 cells (HEK-293 line with an ATXN2-luciferase reporter) viability, CellTiter-Fluor protease fluorescence, 24 h | hit rate 0.49% among 400,000; note: nearly all actives have a fitted effect of over 40% in size
Numbers stand for hits; – = inactive; ? = inconclusive; · = no result shown; ! = not confirmed by another sample; [ ] = another dose, or the depositor's remark. The list is not random: actives were taken first. Their share in the collection is about 6.2%. Calls come from the whole dose curve; as a rule, active = well fitted curve in the direction sought with a large enough effect; inconclusive = small, poorly fitted or top-dose-only effect, or another doubt; inactive = no such curve, though single readings can be large; an effect the other way counts as inactive or inconclusive.

SMILES	HT1080-NT tox	HT1080 IDH1KD tx	ATXN2 expr inh	KB-V1 MDR tox	KB-3-1 cytotox	S2 tox
O=C(Cn1c(-c2cccs2)cc2ccccc21)N1CCN(c2ccccc2F)CC1	·	·	–	–	–	–
CC(C)(C)C(=O)Nc1sc(-c2ccccc2)cc1C(=O)O	?	?	–	?	6.5µM	–
COC(=O)c1ccc(C2C(C#N)=C(N)Oc3cc(N)ccc32)cc1 (stereo not given)	–	–	–	–	–	–
CN(C)c1ccc(C(CNS(=O)(=O)c2ccc3ccccc3c2)c2c[nH]c3ccccc23)cc1 (stereo not given)	–	–	–	15µM	–	–
O=C(NC(=S)Nc1ccccc1)c1ccc(Br)o1	–	–	·	–	–	–
COc1ccc(-c2nc(CSCC(=O)NCCc3ccc(C)cc3)c(C)o2)cc1OC	·	·	·	–	–	·
CC(NC1CCCC1)C(=O)Nc1ccccc1-c1ccccc1 (stereo not given)	–	–	–	12µM	–	–
CN1CC=C2C(C#N)=C(N)C(C#N)(C#N)C(c3cccc(Cl)c3Cl)C2C1 (stereo not given)	–	–	–	21µM	–	–
Cc1c(NC(=O)Nc2ccc(Cl)c(C(F)(F)F)c2)c(=O)n(-c2ccccc2)n1C	·	·	–	–	–	–
Oc1ccc(/C=N/n2c3ccccc3c3ccccc32)cc1	?	23.1µM	?	–	–	–
NC(=O)c1ccc(-c2nc(-c3ccc4c(c3)OCCO4)c(-c3ccccn3)[nH]2)cc1	·	·	–	·	·	·
O=[N+]([O-])c1ccc(N2CCN(c3ccc(O)cc3)CC2)cn1	?	?	–	?	–	–
O=C(NN=C1CCCC1)c1[nH]c2ccc(Br)cc2c1-c1ccccc1	8.2µM	5.8µM	?	–	–	–
Cc1cccc(NC(=O)NCCn2c(=O)oc3ccc(C)cc32)c1	·	·	–	–	–	–
O=C(Nc1ccc(F)cc1F)c1ccc(CN2CC(=O)N3CCCCC3C2=O)cc1 (stereo not given)	·	·	–	–	–	–
Oc1ccc(Cn2ccnc2)c2cccnc12	?	?	–	–	?	–
CC(C)(C)NC(=O)C(c1ccnc2ccccc12)n1c(=O)c(-c2cc3ccccc3[nH]2)nc2ccccc21 (stereo not given)	20.6µM	23.1µM	·	?	?	·
Cc1cnc(-n2ncc(C(=O)NCC(C)(C)N3CCOCC3)c2C(C)C)nc1-c1ccc(F)cc1	·	·	·	·	·	–
N#C/C(=C\c1cccc2ccccc12)c1nn(-c2ccccc2)c(N)c1C#N	?	?	–	–	–	–
Oc1cccnc1SCc1ccccc1	–	–	–	–	–	–
CC(=O)N(CCC(c1ccccc1)c1ccco1)Cc1cccs1 (stereo not given)	–	?	–	20.6µM	?	–
Cc1ccc(O)c(/C=N/NC(=O)Cc2ccc(Cl)cc2)c1	?	13µM	·	–	–	–
CC(=O)Nc1ccc2nc(-c3cccs3)[nH]c2c1	–	–	–	–	–	–
O=C(CN1CCCCC1)NCC(=O)Nc1ccc(F)c(F)c1F	–	–	–	–	–	–
O=C(Nc1ccc(NC(=O)c2ccco2)cc1)c1ccc2c(c1)OCCO2	–	–	15.8µM	–	–	?
SMILES	HT1080-NT tox	HT1080 IDH1KD tx	ATXN2 expr inh	KB-V1 MDR tox	KB-3-1 cytotox	S2 tox
Fc1ccc(/C=C\c2nccc3c2[nH]c2ccccc23)cc1	?	23.1µM	–[11.3 µM]	–	–	–
O=C(CCc1nc(-c2ccccc2F)no1)Nc1ccc(Oc2ccccc2)cc1	14.6µM	16.4µM	–	?	?	?
Cc1ccc(NC(=O)CCNC(=O)c2ccc(Br)cc2)cc1S(=O)(=O)N1CCCCCC1	–	–	–	20.6µM	?	–
Cc1nc(-c2ccc3c(c2)CCC(=O)N3)cs1	–	–	–	1.3µM	?	–
O=c1[nH]c(=O)n(-c2ccc(F)cc2)c2c1C(C(F)(F)F)(C(F)(F)F)N=C(c1ccc(F)cc1)N2	14.6µM	18.4µM	?	?	–	?
Cc1cccc(Nc2nc(N)c([N+](=O)[O-])c(NCc3ccco3)n2)c1	?	?	–	7.3µM	?	?
